According to the supplement of paper PMC10681739:

Target: T1, ETS1 (UniProt P14921)
T1 sequence: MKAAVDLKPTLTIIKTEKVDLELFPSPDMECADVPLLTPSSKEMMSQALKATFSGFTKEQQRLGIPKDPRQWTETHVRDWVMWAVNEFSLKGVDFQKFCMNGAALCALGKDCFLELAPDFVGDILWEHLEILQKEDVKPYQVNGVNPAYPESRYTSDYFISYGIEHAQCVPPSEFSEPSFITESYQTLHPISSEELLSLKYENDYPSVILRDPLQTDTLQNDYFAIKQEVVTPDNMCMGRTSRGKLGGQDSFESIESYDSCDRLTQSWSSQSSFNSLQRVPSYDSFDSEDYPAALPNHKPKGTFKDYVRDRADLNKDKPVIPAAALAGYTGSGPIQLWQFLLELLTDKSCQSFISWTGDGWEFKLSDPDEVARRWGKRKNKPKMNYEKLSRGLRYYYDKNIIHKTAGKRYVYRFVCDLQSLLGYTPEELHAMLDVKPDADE
Experiment: ETS1 binding intensity (PBM fluorescence), ETS1 alone (arbitrary fluorescence units); higher = stronger binding
Settings: ETS1 concentration 1 nM; RUNX1 concentration 0 nM
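Throughout, for RUNX1 binding intensity (PBM fluorescence), RUNX1 alone: Full-length recombinant human RUNX1 bound to double-stranded 36-bp genomic probes on a high-density microarray, scored as Alexa488 fluorescence per spot via anti-RUNX1 antibody, median of four replicate spots.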

Sequence | ETS1 binding intensity
TGGAGTGAAGCGGCTTCCTTGCGGTTGTGTGCGTGT | 403
TGGAACAATGCTGCTTCCTGTGGGTGTCCCCCGGCC | 1140
CTGAAGAGGAAATGTATTCCTCATGTTGTGGTTGGC | 742
CGGGGCTTCCGGCGCGCTGCCTTGTGGGCACGGTAG | 591
GAGACTTTCGCTTCCGGCTGCCGCAGGCGCTTCGCT | 1830
CCCTGGGGCCCCACTTCCTTGCCCACAAGAAAGGAC | 395
CCTCTGTTCTTCACAGGAAGCCACAGGCCTCCCCTG | 2840
CAGGCCTTTCCTGCTATCGTTTGTGGTTTGAGCAGT | 429
GGGGTCAGGAAATGGGTGTGCCGCGGGTAAGGCGCT | 949
GTGCCCCGGACCTACGGATACCACACACAGACAGGC | 470
CTTGTGCCTACATCCTGTAGCTGTGGTTTAGGGACG | 1420
TGGGAACTTCCTGTGGAGGAGTGCATTGTGGGACTT | 851
AGCCTTAATTACCCGGAAGTGCGGTCCCAGGGACTT | 8970
TTAGGCAGAGCTCATTTCCGCCCACATCAAAAGTAA | 1710
TGCTTAGCAGGAAGTTAGTCTGCCTGTGGTAGCTCC | 2770
GGCAAACAGGAAACACTCCCAGGGCTGTGGGCTCCT | 1550
GAGGACTTCCGGGTGCGTGTGATATCTGCGGGCCCG | 802
GGCCCTTCTGGGGCAGGATGTGGTGCCTGCCAAAGG | 4650
TGACTTCCGGTCCGTAGTGGGGCCTGCGGTGGGAGT | 3690
TAAAGAAACAGGATGACTGTGGTTTACTGCGAGCAT | 500

Sequence | ETS1 binding intensity
CCAGCAAAGGAAGCTTGGTCAACCACAGCAGCCTGT | 393
TACATCTTCAGAGGAAGTGGGTTTGTGTATCTTTGA | 2460
GACAGAGGAAACTAGGTGTGACAACCACAAACAGCT | 432
GAAGCCCAACAGGATGCCGAGTAACCACCCACTGAA | 1040
AGCACAAACCCAGGATGTGGTAAATGAAATGAAAAA | 1260
TTCAGGAAATGCAAACGGCTGCAGAGACCGCAGAGG | 499
GCCAGGGCAGGAAGTTGCTAACCGCCCCAGAGCAGG | 2840
AGCTGCAGTTGGGCAGGAAACCACAATGTCGAAGAC | 2490
CCCCTATATCACAGGATGCCGCAAACTAGTAACAGG | 1610
GGCTTCCGGCGGGGTACCCTCCTCTGTGGGCGGGGC | 563
CTGCTGCTTTTAGGATGTGGTTTTATTATTGTCGGG | 670
AAGACAACATCCTGCCGGCACAGCCTGCGGGTTACT | 576
ACGCGCTCCCTCACTTCCTGCGGCTTTTGGTCCCTC | 1310
TCGTGTTCTCTTCCGTTCTGTGGTAGCTTTTTGGTA | 655
CACCCGAACGGAAACACCTGCGGCTGAGGGGAGGGG | 959
TTTTTAAGGTCAGGATGTGGGCACATCTAAGGGGCA | 1330
GGGGCAGCTTCCGGCAGGAGAGCCCGCATTCACGGC | 731
TTGCTCCCGGAAGCCCCGCCCGACCGCGGCTCCTGA | 999
TCCCTCATGAGCTTCTTCCGCCCGCAACACGAGACT | 481
TCGGAGACGGCGAAAGGAAACCGCAAGGAGGCCACC | 642

Target: RUNX1 (UniProt Q01196)
Experiment: RUNX1 binding intensity (PBM fluorescence), RUNX1 alone (arbitrary fluorescence units); higher = stronger binding
Settings: RUNX1 concentration 2 nM; ETS1 concentration 0 nM
Procedure: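 Cooperative gcPBM on 36-bp genomic probes with neighbouring ETS1 and RUNX1 sites. Recombinant human RUNX1 (2 nM) was incubated alone or with ETS1 (25 nM) and detected with anti-RUNX1 antibody plus Alexa488 secondary. Values are medians over 4 replicate spots; the RUNX1+ETS1 data were normalised to the RUNX1-only data. The probes sit in constant array flanks that are not printed.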

RUNX1, sequence (Q01196 whole entry): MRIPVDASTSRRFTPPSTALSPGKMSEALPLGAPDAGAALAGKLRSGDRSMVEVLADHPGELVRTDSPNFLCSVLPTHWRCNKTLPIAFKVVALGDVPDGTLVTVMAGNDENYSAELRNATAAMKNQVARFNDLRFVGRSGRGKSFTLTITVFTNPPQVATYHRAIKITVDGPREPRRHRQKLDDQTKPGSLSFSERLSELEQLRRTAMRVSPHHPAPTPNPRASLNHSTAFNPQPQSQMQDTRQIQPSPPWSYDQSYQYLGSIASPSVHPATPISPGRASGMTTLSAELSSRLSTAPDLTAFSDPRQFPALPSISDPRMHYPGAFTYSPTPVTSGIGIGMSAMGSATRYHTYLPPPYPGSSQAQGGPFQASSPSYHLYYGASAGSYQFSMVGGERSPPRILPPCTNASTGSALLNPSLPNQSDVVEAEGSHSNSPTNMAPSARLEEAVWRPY

Sequence | RUNX1 binding intensity
TGGAGTGAAGCGGCTTCCTTGCGGTTGTGTGCGTGT | 1900
TGGAACAATGCTGCTTCCTGTGGGTGTCCCCCGGCC | 698
CTGAAGAGGAAATGTATTCCTCATGTTGTGGTTGGC | 860
CGGGGCTTCCGGCGCGCTGCCTTGTGGGCACGGTAG | 711
GAGACTTTCGCTTCCGGCTGCCGCAGGCGCTTCGCT | 710
CCCTGGGGCCCCACTTCCTTGCCCACAAGAAAGGAC | 1020
CCTCTGTTCTTCACAGGAAGCCACAGGCCTCCCCTG | 958
CAGGCCTTTCCTGCTATCGTTTGTGGTTTGAGCAGT | 1940
GGGGTCAGGAAATGGGTGTGCCGCGGGTAAGGCGCT | 733
GTGCCCCGGACCTACGGATACCACACACAGACAGGC | 928
CTTGTGCCTACATCCTGTAGCTGTGGTTTAGGGACG | 887
TGGGAACTTCCTGTGGAGGAGTGCATTGTGGGACTT | 686
AGCCTTAATTACCCGGAAGTGCGGTCCCAGGGACTT | 768
TTAGGCAGAGCTCATTTCCGCCCACATCAAAAGTAA | 867
TGCTTAGCAGGAAGTTAGTCTGCCTGTGGTAGCTCC | 734
GGCAAACAGGAAACACTCCCAGGGCTGTGGGCTCCT | 727
GAGGACTTCCGGGTGCGTGTGATATCTGCGGGCCCG | 703
GGCCCTTCTGGGGCAGGATGTGGTGCCTGCCAAAGG | 707
TGACTTCCGGTCCGTAGTGGGGCCTGCGGTGGGAGT | 801
TAAAGAAACAGGATGACTGTGGTTTACTGCGAGCAT | 830

Sequence | RUNX1 binding intensity
CCAGCAAAGGAAGCTTGGTCAACCACAGCAGCCTGT | 850
TACATCTTCAGAGGAAGTGGGTTTGTGTATCTTTGA | 786
GACAGAGGAAACTAGGTGTGACAACCACAAACAGCT | 882
GAAGCCCAACAGGATGCCGAGTAACCACCCACTGAA | 822
AGCACAAACCCAGGATGTGGTAAATGAAATGAAAAA | 858
TTCAGGAAATGCAAACGGCTGCAGAGACCGCAGAGG | 793
GCCAGGGCAGGAAGTTGCTAACCGCCCCAGAGCAGG | 804
AGCTGCAGTTGGGCAGGAAACCACAATGTCGAAGAC | 1320
CCCCTATATCACAGGATGCCGCAAACTAGTAACAGG | 827
GGCTTCCGGCGGGGTACCCTCCTCTGTGGGCGGGGC | 841
CTGCTGCTTTTAGGATGTGGTTTTATTATTGTCGGG | 1020
AAGACAACATCCTGCCGGCACAGCCTGCGGGTTACT | 720
ACGCGCTCCCTCACTTCCTGCGGCTTTTGGTCCCTC | 1880
TCGTGTTCTCTTCCGTTCTGTGGTAGCTTTTTGGTA | 1470
CACCCGAACGGAAACACCTGCGGCTGAGGGGAGGGG | 989
TTTTTAAGGTCAGGATGTGGGCACATCTAAGGGGCA | 816
GGGGCAGCTTCCGGCAGGAGAGCCCGCATTCACGGC | 1370
TTGCTCCCGGAAGCCCCGCCCGACCGCGGCTCCTGA | 865
TCCCTCATGAGCTTCTTCCGCCCGCAACACGAGACT | 1280
TCGGAGACGGCGAAAGGAAACCGCAAGGAGGCCACC | 4180
